Here are results for 27 compounds from PMC5540273 (PLoS ONE, 2017).
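Note: KINOMEscan kinase panel screen.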

For the first experiment, the system named is WNK1. Particulars: concentration: 1 μM,replicates: in singlicate; n = 1.
With `C[C@H]1Oc2cc(cnc2N)-c2c(nn(C)c2C#N)CN(C)C(=O)c2ccc(F)cc21`, the “%Inh” value is reported as 0%.
Still for that read-out and setting: next, `Cl.Cl.NC[C@H](Cc1ccc(C(F)(F)F)cc1)NC(=O)c1cc(Br)c(-c2ccnc3[nH]ccc23)s1` [GSK1487252]: 10%; `Cc1ccc2c(-c3ccncc3)c(-c3ccc(F)cc3)nn2c1.Cl` [GW461484]: 0%; `NC(=O)c1cc(-c2ccccc2)cc2c(C3CCNCC3)c[nH]c12` [GSK301362]: 11%.
Consider `CC(C)Nc1cc(-c2ccc3c(N)n[nH]c3c2)nc(N)n1` [GSK2221681], for which the “%Inh” value is reported as 0%.
The same measure, in the same setting: next, `O=C(NCCCN1CCOC1=O)c1cnc(NCc2cc(Cl)ccc2Cl)nc1NC1CCCC1`: 0%.
As to `Cl.Cl.NC[C@H](CC1CCCCC1)NC(=O)c1cc(Br)c(-c2ccnc3[nH]ccc23)s1` [GSK1581427], the “%Inh” value was 0%.
The same measure, in the same setting: then `CCN(CC)CCOc1ccc(Nc2ncc3cc(-c4c(Cl)cccc4Cl)c(=O)n(C)c3n2)cc1` [SB-601273], with 26%.
Same read-out and setting: next, `C[C@@H](Oc1cc(-c2cnn(C3CCNCC3)c2)cnc1N)c1c(Cl)ccc(F)c1Cl`: 11%; `C=CC(=O)Nc1cc2c(Nc3ccc(F)c(Cl)c3)ncnc2cc1OCCCN1CCOCC1` [GW781483]: 16%; `Cl.Oc1cc(-c2nc(-c3ccccc3)[nH]c2-c2ccncc2)ccc1Cl` [SB-386023]: 0%.
The same measure, in the same setting: next, `Cc1n[nH]c2ccc(-c3cc(OC[C@@H](N)Cc4ccccc4)cnc3-c3ccoc3)cc12.O=C(O)C(F)(F)F.O=C(O)C(F)(F)F` [GSK507358]: 8%.
Turning to `Cc1occc1-c1nc(N)c(OC[C@@H](N)Cc2c[nH]c3ccccc23)cc1-c1cc2c(C)n[nH]c2cn1` [GSK1660450], the “%Inh” value is on record as 0%.
For the compound `Cc1cc(C(=O)Nc2ccc(Oc3ccc4nc(NC(=O)C5CC5)cn4n3)cc2)nn1-c1ccccc1`, the “%Inh” value is on record as 0%.

A further experiment concerns WNK2. Particulars: concentration: 1 μM,replicates: in singlicate; n = 1.
With `CC(C)N1C(=O)Cc2cc(Nc3ncc(C(F)(F)F)c(NCc4cccc(S(C)(=O)=O)c4)n3)ccc21`, the “%Inh” value worked out at 1%.
Same read-out and setting: then `CN(C)CC(O)COc1ccc(Nc2nccc(-c3cnn4nc(N5CCOCC5)ccc34)n2)cc1` (centres unmarked) [GW767488], with 0%.
Consider `Cl.Cl.Nc1nc(-c2ccc3c(N)n[nH]c3c2)cc(N2CCCC(NC(=O)c3ccccc3)C2)n1` (centres unmarked) [GSK2286775], for which the “%Inh” value turned out to be 10%.
Turning to `Cc1cc2cn[nH]c2cc1-c1cccc2c(N)c(C(N)=O)nnc12`, the “%Inh” value worked out at 3%.
On the same count and under the same terms, then `CN(C)CCOc1ccc(-c2cc(-c3c[nH]nc3-c3ccccn3)ccn2)cc1` [GW835314], with 13%; and `COc1ccc(C[C@@H](CN)NC(=O)c2cc(Br)c(-c3ccnc4[nH]ccc34)s2)cc1.Cl.Cl` [GSK1389063], with 32%; and `CNC(=O)c1ccccc1Sc1ccc2c(/C=C/c3ccccn3)n[nH]c2c1`, with 11%.
Still for that read-out and setting: then `CCn1c(-c2nonc2N)nc2c(C#CC(C)(C)O)nc(OCCN)cc21.Cl.Cl` [GSK902056], with 24%; and `Cc1ccc(-n2nc(C(C)(C)C)cc2NC(=O)Nc2ccc(OCCN3CCOCC3)c3ccccc23)cc1` [GW839464], with 1%; and `Nc1nc(Nc2ccccc2)cc(-c2ccc3c(N)n[nH]c3c2)n1` [GSK2225749], with 0%.
Still for that read-out and setting: then `CCN(CC)CCCCNc1ncc2cc(-c3c(Cl)cccc3Cl)c(NC(=O)NC(C)(C)C)nc2n1`, with 51%.
Regarding `C[C@@H]1CCN(C(=O)CC#N)C[C@@H]1N(C)c1ncnc2[nH]ccc12`, the “%Inh” value amounted to 0%.
On the same count and under the same terms, next, `O=C(NCCNc1ccnc(NCc2ccc(F)cc2)n1)c1cc2ccccc2s1` [GSK1379944]: 1%; `C[C@H]1Oc2cc(cnc2N)-c2c(nn(C)c2C#N)CN(C)C(=O)c2ccc(F)cc21`: 2%; `Cl.Cl.NC[C@H](Cc1ccc(C(F)(F)F)cc1)NC(=O)c1cc(Br)c(-c2ccnc3[nH]ccc23)s1` [GSK1487252]: 0%.
The same measure, in the same setting: then `Cc1ccc2c(-c3ccncc3)c(-c3ccc(F)cc3)nn2c1.Cl` [GW461484], with 0%; and `NC(=O)c1cc(-c2ccccc2)cc2c(C3CCNCC3)c[nH]c12` [GSK301362], with 6%; and `CC(C)Nc1cc(-c2ccc3c(N)n[nH]c3c2)nc(N)n1` [GSK2221681], with 0%.
As for `O=C(NCCCN1CCOC1=O)c1cnc(NCc2cc(Cl)ccc2Cl)nc1NC1CCCC1`, the “%Inh” value turned out to be 0%.
On the same count and under the same terms, next, `Cl.Cl.NC[C@H](CC1CCCCC1)NC(=O)c1cc(Br)c(-c2ccnc3[nH]ccc23)s1` [GSK1581427]: 3%; `CCN(CC)CCOc1ccc(Nc2ncc3cc(-c4c(Cl)cccc4Cl)c(=O)n(C)c3n2)cc1` [SB-601273]: 86%.
As to `C[C@@H](Oc1cc(-c2cnn(C3CCNCC3)c2)cnc1N)c1c(Cl)ccc(F)c1Cl`, the “%Inh” value amounted to 46%.
Same read-out and setting: then `C=CC(=O)Nc1cc2c(Nc3ccc(F)c(Cl)c3)ncnc2cc1OCCCN1CCOCC1` [GW781483], with 0%; and `Cl.Oc1cc(-c2nc(-c3ccccc3)[nH]c2-c2ccncc2)ccc1Cl` [SB-386023], with 0%.
As for `Cc1n[nH]c2ccc(-c3cc(OC[C@@H](N)Cc4ccccc4)cnc3-c3ccoc3)cc12.O=C(O)C(F)(F)F.O=C(O)C(F)(F)F` [GSK507358], the “%Inh” value is on record as 11%.
Turning to `Cc1occc1-c1nc(N)c(OC[C@@H](N)Cc2c[nH]c3ccccc23)cc1-c1cc2c(C)n[nH]c2cn1` [GSK1660450], the “%Inh” value amounted to 5%.
In the case of `Cc1cc(C(=O)Nc2ccc(Oc3ccc4nc(NC(=O)C5CC5)cn4n3)cc2)nn1-c1ccccc1`, the “%Inh” value stood at 0%.
